Screening data from PubChem.
An excerpt weighted towards active compounds, which were near 10% of everything screened.
MCF10A rerep – inducers of DNA re-replication in MCF 10A breast cells. MCF 10A DNA re-replication, Hoechst nuclear intensity, 48 h. Potency, µM (series often up to 46.1 µM), inactives show at the top dose activity, positive = re-replication, usual class: activators. actives 2.9% (n = 350,000). AID 624296; note: % of control where 0% means no effect; nearly all actives have a fitted effect of over 50% in size
VP16 counter – inhibits Gal4-VP16 luciferase reporter, ROR gamma counter-screen | Potency, µM (doses to about 53.6 µM), without a hit: at the top dose activity, negative = inhibition, hits mostly inhibitors | Drosophila S2 Gal4-VP16 UAS-luciferase, luminescence, 20 h | actives 3.5% (n = 310,000);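 note: Gal4-VP16 expression switched on by copper sulfate through the metallothionein promoter; % is set by controls: 0 for no effect and ±100 for the full control effect; nearly all actives have a fitted effect of over 50% in size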
SW480 rerep – DNA re-replication induction in SW480 cells | SW480 DNA re-replication, Hoechst DNA content imaging, 48 h | Potency, µM (highest dose often 46.1 µM), for the others: at the top dose re-replication activation, hits mostly activators | actives 1.8% (n = 340,000) | AID 624297; note: % of control where 0% means no effect; nearly all actives have a fitted effect of over 55% in size
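250 cells/well; 23 nL cpd via pin tool; 48 hr, 37 C, 5% CO2; Hoechst 40 min; imager read of total nuclear intensity, ex 405/em 500-530 nm.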
RORg inh – ROR gamma (mouse) transcription inhibition. AID 2551. actives 5.4% (n = 310,000). Potency, µM (titrated, usually from 53.6 µM), without a hit: top-dose activity change, negative = inhibition, usual class: inhibitors. Drosophila S2 Gal4-RORgamma UAS-luciferase reporter, 20 h. P51450; note: % is set by controls: 0 for no effect and ±100 for the full control effect; nearly all actives have a fitted effect of over 60% in size
Target sequence (P51450 whole entry, looked up, the tested form may be a part): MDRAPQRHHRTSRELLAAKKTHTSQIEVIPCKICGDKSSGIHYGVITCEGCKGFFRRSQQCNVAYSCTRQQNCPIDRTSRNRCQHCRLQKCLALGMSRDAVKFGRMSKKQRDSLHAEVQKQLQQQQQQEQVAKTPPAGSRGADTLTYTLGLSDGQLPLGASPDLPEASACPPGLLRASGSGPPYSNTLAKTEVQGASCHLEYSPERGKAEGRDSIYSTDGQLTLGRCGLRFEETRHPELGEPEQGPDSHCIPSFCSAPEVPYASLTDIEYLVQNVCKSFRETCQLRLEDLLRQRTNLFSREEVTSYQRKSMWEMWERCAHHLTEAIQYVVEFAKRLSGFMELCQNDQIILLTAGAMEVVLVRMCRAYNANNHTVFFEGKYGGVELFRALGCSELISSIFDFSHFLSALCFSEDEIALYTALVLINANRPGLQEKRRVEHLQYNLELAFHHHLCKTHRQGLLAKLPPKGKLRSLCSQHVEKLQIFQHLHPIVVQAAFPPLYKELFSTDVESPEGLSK
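ROR gamma transcriptional activity was tracked as Gal4-UAS luciferase output in stably transfected Drosophila Schneider cells, with compound added 1 hr before 700 uM copper sulfate induction and a 20 hr ambient-temperature incubation.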
ELG1 DNA repair – ELG1-dependent DNA repair inhibition | HEK293T ELG1-luciferase reporter, luminescence, 16 h; DNA damage induced by 5-fluorouridine | Potency, µM (series often up to 46.1 µM), for inactives: top-dose activity change, negative = inhibition, actives largely listed as inhibitors | AID 504467 | actives 2.3% (n = 330,000); note: % is set by controls: 0 for no effect and ±100 for the full control effect; nearly all actives have a fitted effect of over 55% in size
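Overnight (16 hr) co-exposure of 2,000 cells/well to 5-fluorouridine and compound at 37 °C preceded detection. Luciferase was quantified via ONE-Glo luminescence; loss of signal denotes inhibition.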
An asterisk follows results filed as active; ? = inconclusive; / = no result shown; [ ] = remark or other dose. Calls come from the whole dose curve; as a rule, active = well fitted curve in the direction sought with a large enough effect; inconclusive = small, poorly fitted or top-dose-only effect, or another doubt; inactive = no such curve, though single readings can be large; an effect the other way counts as inactive or inconclusive. Potency is the fitted concentration of half-maximal effect.

SMILES	MCF10A rerep	VP16 counter	SW480 rerep	RORg inh	ELG1 DNA repair
Cn1c(N)c(C(=O)COc2ccc(Cl)cc2Cl)c(=O)n(C)c1=O	12.5%	-4.3%	-1.5%	-7.6%	?
Cc1ccn2c(NCc3ccccc3)c(-c3cccc(SC4CCCCC4)c3)nc2c1	20.6µM*	/	-10.4%	/	?
CCc1cc2c(SCc3nc4sc(C(C)=O)c(C)c4c(=O)[nH]3)ncnc2s1	-5.5%	?	-4.7%	10µM*	?
Cc1ccc(NC(=O)C2CCCN(C(=O)c3ccc(Cl)cc3)C2)c(C)c1 (centres undefined)	-4.0%	3.4%	5.4%	4.3%	-6.9%
CCOC(=O)C1(Cc2cccc(F)c2)CCN(Cc2ccc(COC)o2)CC1	10.8%	4.1%	1.1%	-0.5%	23.1µM*
Cc1cc(-c2ccccc2)c2ccc(NC(=O)C(C)(C)C)nc2n1	-0.1%	?	9.4%	11.2µM*	?
O=C(CCl)N1c2ccccc2SCC1c1ccccc1 (centres undefined)	7.31µM*	14.1µM*	14.6µM*	11.2µM*	?
CCn1c(C)c(C(C)=O)c(N2CCN(c3cccc(Cl)c3)CC2)nc1=S	-2.0%	1.1%	-1.4%	?	3.9%
O=S(=O)(NC1CCCc2ccccc21)c1cnc[nH]1 (centres undefined)	?	?	-8.6%	12.6µM*	7.7%
Cc1csc(NC(=O)CSc2nnc(NC(=O)NC(C)(C)C)s2)n1	0.9%	/	-7.1%	/	?
CCC(=O)NC(/C=C/c1ccccc1)c1cc([N+](=O)[O-])c2cccnc2c1O (centres undefined)	/	2µM*	/	2.24µM*	-19.5%
Fc1ccc(NC(=S)NN=C2CCCCCC2)cc1	1.2%	17.8µM*	-5.7%	4.47µM*	?
O=C(NCCN1C(=O)S/C(=C\c2cccnc2)C1=O)c1cc(S(=O)(=O)N2CCOCC2)ccc1F	16.5%	-9.8%	2.06µM*	15.9%	?
CCCCN(CC)Cc1ccc(CNC(=S)Nc2ccc(C)cc2Cl)o1	-0.7%	-27.5%	?	15.8µM*	?
O=C(O)c1cccc(NC(=S)NC(NC(=O)c2cccc([N+](=O)[O-])c2)C(Cl)(Cl)Cl)c1 (centres undefined)	-0.7%	-9.8%	-15.8%	10.8%	4.6%
COCCn1c(SCC(=O)Nc2ccc(NC(=O)c3ccco3)c(OC)c2)nc2ccccc2c1=O	24.4%	-19.6%	0.3%	-28.7%	-1.0%
COc1ccccc1-c1nnc(SCC(=O)O)n1C	13.9%	0.0%	?	-16.8%	10.6%
C[C@@H]1CN([C@@H](C)CO)C(=O)c2cc(NS(C)(=O)=O)ccc2O[C@@H]1CN(C)S(=O)(=O)c1ccccc1	10.5%	/	1.4%	/	13.8%
COc1cc([N+](=O)[O-])cc2sc(NC(=O)c3c(F)cccc3F)nc12	0.731µM*	?	-0.1%	23.5%	?
Cc1ccc(NC(=S)NCCc2c[nH]c3ccccc23)c(C)c1	5.1%	17.8µM*	-24.3%	7.94µM*	?
COCCN1C=C(C(=O)OC)C(c2ccc3c(c2)OCO3)C(C(=O)OC)=C1	-21.5%	2.0%	0.1%	?	6.3%
COC(=O)c1sc(N)c(C(=O)OC)c1COC(=O)[C@@H](NS(=O)(=O)c1cccc(Cl)c1)C(C)C	?	-18.9%	-0.5%	0.6%	14.6µM*
CCOc1ccc(NC(=O)OCCN2CCN(CCc3ccccc3)C(C)C2)cc1 (centres undefined)	?	/	5.3%	/	/
COC(=O)Cc1ccc(NC(=S)NCc2ccc(F)cc2)cc1	1.2%	?	-3.8%	?	-8.8%
O=C(Nc1nc(-c2ccc([N+](=O)[O-])cc2)cs1)c1c(F)cccc1F	-1.0%	-12.8%	?	-37.6%	-1.4%
SMILES	MCF10A rerep	VP16 counter	SW480 rerep	RORg inh	ELG1 DNA repair
CN(C)S(=O)(=O)c1ccc(Cl)c(NC(=O)CSc2nc3ccccc3c(=O)n2CCCN2CCOCC2)c1	?	-0.7%	2.6%	21.0%	?
COc1cc(/C=N/NC(=O)c2ccncc2)ccc1OC(=O)c1cccc(Br)c1	-19.2%	-21.5%	-16.7%	-27.8%	0.5%
Cc1cc(/C=C2\SC(=S)N(C)C2=O)c(C)n1-c1ccccc1O	13µM*	/	11.6µM*	/	/
COc1ccc(-c2cc(-c3ccc(Cl)cc3)c(C#N)c(SCC(=O)O)n2)cc1	16.4µM*	?	-61.3%	-3.7%	-13.4%
CCN(CC)C(=S)NC(=O)c1ccc(F)cc1	-1.0%	2.82µM*	-74.1%	0.794µM*	7.4%
O=C(c1cccc(F)c1)N1CCc2ccccc21	0.184µM*	-1.1%	1.4%	-41.6%	8.1%
CCCC1=NN(c2ccc([N+](=O)[O-])cc2)C(=O)/C1=C\N(C)C	?	15.4%	/	21.4%	?
Cc1c(-c2cccc(Cl)c2)nc2ccccc2c1C(=O)OCC(=O)Nc1ccc2c(c1)OCO2	14.2%	-21.2%	2.5%	?	18.4µM*
O=C(NC1CCCCC1)c1ccc(-c2ccccc2)cc1	12.1%	/	10.5%	/	/
c1ccc(Nc2ncnc3sc4c(c23)CCC4)cc1	7.9%	7.5%	1.4%	-3.4%	-0.9%
Cc1ccc(NS(=O)(=O)c2cccc(C(=O)NCC(c3ccco3)N3CCCC3)c2)cc1 (centres undefined)	11.6µM*	/	?	/	-5.7%
CN(C)C(CNC(=O)c1ccc2c(=O)n(-c3ccccc3F)c(=S)[nH]c2c1)Cc1ccccc1 (centres undefined)	2.6%	-1.2%	1.1%	7.0%	4.8%
O=C(Nc1ccccn1)c1ccc2ccccc2c1O	5.5%	12.6µM*	-1.2%[9.22 µM]	?	?
O=C(c1cc(-c2ccc(Cl)cc2Cl)on1)N1CCOCC1	-3.0%	?	-7.9%	10µM*	?
COc1cc2ccccc2cc1C(=O)N1CCN(C(C)=O)CC1	-1.1%	-2.2%	?	-16.3%	-14.6%
Cc1ccc(-n2c(-c3ccccc3)c[n+]3c2CCC3)cc1	12.1%	?	1.5%	?	1.64µM*
CC(Oc1ccc(-c2ccccc2)cc1)C(=O)N/N=C/c1cccnc1 (centres undefined)	8.9%	-5.3%	-9.2%	11.7%	7.1%
Cc1ccc(C(C)C)c(O)c1C(=O)O	-27.1%	/	-21.7%	/	/
CN(C(=O)Nc1ccccc1)C1CCS(=O)(=O)C1 (centres undefined)	-0.9%	-4.7%	-3.1%	-8.7%	-1.4%
CSc1cccc(NC(=S)N2CCC(N(C)C3CCCC3)CC2)c1	1.2%	11.5%	-1.0%	-14.1%	3.4%
Cc1cc(NS(C)(=O)=O)c(=O)n(Cc2cccc(F)c2)c1	2.4%	2.3%	10.1%	-28.0%	0.3%
CC(C)(C)Nc1c2ccccc2nc2ccccc12	14.6µM*	-2.3%	23.1µM*	-22.3%	-1.1%
COc1ccc(Br)cc1C(C[N+](=O)[O-])c1c(N)n(C)c(=O)n(C)c1=O (centres undefined)	?	?	3.1%	?	13.9%
CSCC[C@H](NC(=O)C1CCCC1)c1nc2ccccc2[nH]1	2.6%	-14.3%	11.0%	0.3%	16.4%
